Screening data from PubChem BioAssay.
Hits are enriched below; roughly 11% of the tested compounds scored in any of these assays.
Pf growth 48h – Primary qHTS for delayed death inhibitors of the malarial parasite plastid, 48 hour incubation | 310,000 compounds, 5.9% hits | Potency, µM (highest dose often 28.7 µM), for the others: at the top dose activity change, negative = inhibition, usual class: inhibitors | P. falciparum luciferase growth in erythrocytes, 48 h; further: on the % scale 0 is the no-effect control and ±100 the full control effect
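A one-generation exposure of luciferase-tagged malaria parasites in RPMI 1640/Albumax erythrocyte culture, 37 C and 5% CO2. Inhibition is inferred from decreased luminescence after adding detection reagent.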
Pf growth 96h – Primary qHTS for delayed death inhibitors of the malarial parasite plastid, 96 hour incubation; P. falciparum luciferase reporter growth, 96 h; 320,000 compounds, 6.9% hits; Potency, µM (series often up to 28.7 µM), for inactives: at the highest dose activity change, negative = inhibition, usual class: inhibitors; further: on the % scale 0 is the no-effect control and ±100 the full control effect
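Readout is luminescence from an integrated firefly luciferase in P. falciparum. Red cells, 2% hematocrit and 0.05% parasitemia final, were cultured with compound through two parasite generations (96 hours) at 37 C, 5% CO2.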
HCV inh – qHTS Assay for Inhibitors of Hepatitis C Virus (HCV); Huh7.5.1 HCVcc-Cre infection, luciferase reporter, 44 h; Potency, µM (titrated, usually from 41.8 µM), inactives show at the top dose activity change, negative = inhibition, actives largely listed as inhibitors; 340,000 compounds, 3.4% hits; further: on the % scale 0 is the no-effect control and ±100 the full control effect
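Compounds are dispensed onto cells plated 4 h earlier at 1,000 per well, with HCVcc-Cre virus (about 0.5 moi) added next. Following 44 h of culture, luminescent signal is measured for 15 sec after 15 min with substrate at room temperature.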
NS1 inh – qHTS Assay for Inhibitors of Influenza NS1 Protein Function. Potency, µM (highest dose often 46.1 µM), without a hit: at the top dose activity, positive = more growth. 270,000 compounds, 0.4% hits. AID 2326, 2010; calls by dose curve; further: actives are rising curves; nearly all actives have a fitted effect of over 50% in size
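Compounds were scored for reversing the slow growth caused by influenza A NS1 in S. cerevisiae, measured by optical density at 600 nm. Assay medium contained 2% galactose at pH 6.0; NS1-free yeast of the same strain were the positive control.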
Vaccinia Venus – qHTS for Stage-Specific Inhibitors of Vaccinia Orthopoxvirus: Venus Reporter Primary qHTS; AID 720580, 2013; Vaccinia virus Venus reporter expression, fluorescence; Potency, µM (series often up to 36.5 µM), for the others: top-dose activity change, negative = inhibition, actives largely listed as inhibitors; 330,000 compounds, 0.46% hits; calls by dose curve; tested in A549 cells; further: on the % scale 0 is the no-effect control and ±100 the full control effect; nearly all actives have a fitted effect of over 30% in size
VACV mCherry inh – qHTS for Stage-Specific Inhibitors of Vaccinia Orthopoxvirus: mCherry Reporter Primary qHTS; 310,000 compounds, 0.63% hits; Potency, µM (titrated, usually from 36.5 µM), for the others: at the top dose activity change, negative = inhibition, most hits filed as inhibitors; Vaccinia virus mCherry reporter infection, fluorescence; AID 720579, 2013; calls by dose curve; tested in A549 cells; further: on the % scale 0 is the no-effect control and ±100 the full control effect; nearly all actives have a fitted effect of over 35% in size
An asterisk follows results filed as active; i = inactive; ? = inconclusive; · = no result given; [ ] = another dose, or the depositor's remark. Unless noted, the call rests on the fitted dose curve; in most records, active means well fitted inhibition curve with a large enough effect; inconclusive means small, poorly fitted or top-dose-only effect, or another doubt; inactive means no such curve, though single readings can be large or run the other way. Potency means the concentration at half of the fitted maximal effect.

SMILES	Pf growth 48h	Pf growth 96h	HCV inh	NS1 inh	Vaccinia Venus	VACV mCherry inh
Cn1/c(=N/N=C/c2ccccn2)sc2ccccc21	209%	244%	?	4%	-25%	?
O=C(NNC(=O)c1ccc(Cl)cc1Cl)c1cnccn1	?	?	-11%	4%	·	·
CC(C)(C)[C@H]1C=C(C(=O)N2CCN(Cc3ccc4c(c3)OCO4)CC2)O[C@@H](OCc2ccc(CO)cc2)C1	10µM*	?	-8%	-12%	?	-15%
Cc1ccc(NC(=O)C2CCC(=O)N2)cc1C (stereo not given)	-14%	?	11%	-3%	-14%	-15%
CCOC(=O)C1=c2s/c(=C\c3ccncc3)c(=O)n2C(N)=C(C(=O)OC)C1c1ccncc1 (stereo not given)	-7%	6%	7%	·	·	·
CN(C)c1ccc(/C=C/c2ccnc3c2ccc2ccccc23)cc1	·	·	·	·	-19%	-2%
Cc1ccccc1OCC(=O)OCC(=O)N1CCCc2ccccc21	5%	41%	12%	·	-4%	-8%
COc1ccc(NC(=O)[C@@H]2CCCN2C(=O)c2cccs2)cc1S(=O)(=O)N1CCCCC1	?	11%	-14%	·	·	·
C#CCOCCOCCOCCNc1nc(N2CCN(C(=O)CCCCCCCCCCNC(=O)Cn3cc(C[C@@H](C)O)nn3)CC2)nc(N2CCN(C(=O)CCCCCCCCCCNC(=O)[C@H](CO)n3cc(CCCSC)nn3)CC2)n1	0.15µM*	0.15µM*	13%	·	?	i
CN1/C(=C\C(=S)NC(=O)c2ccc([N+](=O)[O-])cc2)C(C)(C)c2ccccc21	-1%	25%	?	?	·	·
COc1ccc(N(CC(=O)NC2CCCCC2)C(=O)CNC(=O)c2cccs2)cc1OC	-10%	27%	8%	6%	-1%	-7%
Cc1ccc(S(=O)(=O)N2CCC(C(=O)NC3CC3)CC2)cc1	2.3µM*	5%	6%	4%	4%	-9%
CN1/C(=C\C(=O)Nc2cccnc2)c2ccccc2CC1(C)C	?	5.9µM*	12%	5%	-2%	-2%
O=C(Oc1cccc2cccnc12)c1ccc(Br)o1	-2%	0%[5.75 µM]	8%	-22%	14%	·
CN(CC(=O)Nc1ccc(F)cc1)C(=O)Cn1nnc(-c2ccccc2)n1	13%	?	-20%	16%	-10%	-18%
COC(=O)C/C=N/N=C1/NC(=O)/C(=C/C(=O)O)S1	?	9.3µM*	7%	-1%	·	·
Cc1ccc(-n2nnnc2Sc2nc([N+](=O)[O-])nn2C)cc1C	3.3µM*	?	-21%	-1%	-13%	-25%
Cc1cc(C)cc(OCC(=O)OCC(=O)c2ccc3c(c2)NC(=O)CO3)c1	·	4%	0%	-4%	-24%	-6%
Cc1ccc(C(=O)N/C(=C\c2ccccc2)C(=O)NCc2cccnc2)cc1	19%	?	37%	0%	-10%	i
CCOC(=O)c1cc(-c2ccco2)nn1-c1ccc(C)cc1	0%	-4%	-20%	-14%	7%	-1%
CCOC(=O)C1CCN(C(=O)COc2cccc(C)c2)CC1	8%	26%	6%	-3%	-9%	4µM*
C=C(C)CNC(=S)NNC(=O)CCn1c2ccc(Cl)cc2c2cc(Cl)ccc21	2.3µM*	45%	-28%	24%	?	-28%
C=CCN1c2ccccc2[C@]23C[C@@H](C(=O)OC)N(C(=O)C4CCC4)C2=NC(C(=O)OC)=C(C(=O)OC)[C@H]13	-7%	34%	17%	-4%	-25%	i
CC(Cc1ccsc1)NCc1cn[nH]c1-c1ccc(F)cc1F (stereo not given)	-16%	?	-2%	-6%	-12%	?
CCN(CC)C(=O)COC(=O)c1ccc(O)cc1	8%	3%	9%	-3%	-4%	-12%
SMILES	Pf growth 48h	Pf growth 96h	HCV inh	NS1 inh	Vaccinia Venus	VACV mCherry inh
Cc1noc(C)c1S(=O)(=O)N1CCC(C(=O)N2CCN(c3cccc(C(F)(F)F)c3)CC2)CC1	·	·	·	·	-2%	-11%
CCN(CC)S(=O)(=O)c1ccc2c(c1)nc(CCC(=O)Nc1ccc3c(c1)OCO3)n2C	?	9.3µM*	-37%	8%	-11%	-14%
CCCc1cc(=O)oc2cc(C)cc(OC(C)C(=O)NCc3cccnc3)c12 (stereo not given)	8.3µM*	4.7µM*	-26%	2%	·	·
CCCC(C)NC(=O)COc1ccc(S(=O)(=O)c2ccc(OCC(=O)NC(C)CCC)cc2)cc1 (stereo not given)	12µM*	?	-18%	22%	1%	-10%
O=C(Nc1ccc(Cl)cc1)Nc1ccc(N2CCOCC2)cc1	8%	1%	-11%	-7%	-14%	-14%
CC(=O)CCc1ccc(OCC(O)CNC2CCCc3ccccc32)cc1 (stereo not given)	?	?	?	1%	-15%	-16%
CCn1c(SCC(=O)N2CCOCC2)nc2c(c1=O)SC(C)C2 (stereo not given)	-20%	2.1µM*	1%	0%	-3%	3%
Cc1ccc(C)c(S(=O)(=O)N2CCCCC2CCNC(=O)C(=O)NCc2cccnc2)c1 (stereo not given)	?	?	-25%	·	?	-30%
Cc1cccc(N(C(=O)c2ccc(CN3CCOCC3)o2)C(C(=O)NC(C)(C)C)c2ccc(F)cc2)c1 (stereo not given)	8.3µM*	?	-9%	-1%	-3%	-16%[1.46 µM]
CC1=C(C(=O)Nc2ccccc2)C(c2ccc(O)cc2)n2nc(SCc3ccccc3)nc2N1 (stereo not given)	·	·	·	·	-15%	-20%
CN1CCN(c2ccccc2NC(=O)c2c(F)cccc2F)CC1	?	3.7µM*	-19%	·	-6%	i
CCc1ccc(OCCCCN(C)Cc2ccccc2)cc1	-2%	13µM*	-26%	-13%	·	·
CC(=O)Oc1ccc(-c2cccc(C(=O)OCC(=O)N(C)c3ccccc3)c2)cc1	-88%	15µM*	-5%	-14%	-14%	i
COc1ccc(C(=O)Cn2cc[n+](C)c2)cc1	12µM*	119%	11µM*	-3%	-17%	-27%
CCOC(=O)C1CCCN(C(=O)c2ccc3nc(-c4ccccc4)c(-c4ccccc4)nc3c2)C1 (stereo not given)	?	13µM*	-15%	14%	·	·
Cc1ccc(S(=O)(=O)N2CCCCC2)cc1C(=O)N(CCc1ccccc1)Cc1ccccc1	13µM*	9.3µM*	?	·	-25%	-10%
O=C1[C@H]2[C@@H](c3ccc(F)cc3)N3C(=O)N(c4cccc(F)c4)C(=O)[C@@]3(Cc3ccc(Cl)cc3)[C@H]2C(=O)N1C1CCCCC1	15µM*	8.3µM*	-19%	·	-13%	8%
